The source of these data is PubChem BioAssay (NCATS).

Results filed as inconclusive are left out. Where a call stands in place of a potency, no number is given. Activity calls are given as the source filed them. The call rests on the fitted dose curve; in most records, active means well fitted inhibition curve with a large enough effect; inconclusive means small, poorly fitted or top-dose-only effect; inactive means flat fitted curve, though single readings scatter.
Potency means the concentration at half of the fitted maximal effect.

One experiment relates to 3D7. Nature of the experiment: qHTS profiling for inhibitors of Plasmodium falciparum proliferation (AID 504749). Further: nearly all actives have a fitted effect of over 60% in size. To be noted: P. falciparum in erythrocytes, SYBR Green DNA, 72 h; series mostly up to 28.7 µM. Summed up: (§1)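 In a 72 h erythrocytic culture (37 C, humidified, 5% CO2) at 2.5% hematocrit and 0.3% starting parasitemia, compounds were tested; SYBR Green I in detergent lysis buffer stained parasite DNA overnight.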
(qHTS replaces the single test concentration by a dilution series.)
In the case of `CC1=CCC(C(C)(C)O)CC1` (stereo unspecified), the Potency result was “inactive”. In the case of `Oc1cc(O)c2c(c1)OC(c1ccc(O)c(O)c1)C(O)C2` (stereo unspecified), the Potency entry is “inactive”. In the case of `CC1=C(/C=C/C(C)=C/C=C/C(C)=C/C=C/C=C(C)/C=C/C=C(C)/C=C/C2=C(C)CCCC2(C)C)C(C)(C)CCC1`, the Potency result was “inactive”. Take `CCCCCCCC(=O)O`: the Potency result was “inactive”.

Turning to `Cc1c(C)c2c(c(C)c1O)CC[C@@](C)(CCC[C@H](C)CCC[C@H](C)CCCC(C)C)O2`, the Potency result was “inactive”.

The next experiment relates to 7G8. The experiment is described as above. To be noted: P. falciparum in erythrocytes, SYBR Green DNA, 72 h; series mostly up to 28.7 µM. Summed up: as §1
In the case of `CC1=CCC(C(C)(C)O)CC1` (stereo unspecified), the Potency entry was “inactive”.

Consider `Oc1cc(O)c2c(c1)OC(c1ccc(O)c(O)c1)C(O)C2` (stereo unspecified), for which the Potency entry was “inactive”. Consider `CC1=C(/C=C/C(C)=C/C=C/C(C)=C/C=C/C=C(C)/C=C/C=C(C)/C=C/C2=C(C)CCCC2(C)C)C(C)(C)CCC1`, for which the Potency entry was “inactive”. On to `CCCCCCCC(=O)O`, for which the Potency entry is “inactive”. As for `CC1=C(/C=C/C(C)=C/C=C/C(C)=C/CO)C(C)(C)CCC1`, the Potency is 10 µM (active).

`Cc1c(C)c2c(c(C)c1O)CC[C@@](C)(CCC[C@H](C)CCC[C@H](C)CCCC(C)C)O2`: the Potency entry was “inactive”.
